According to PubChem BioAssay:
Inconclusive results are not listed. The source made the active and inactive calls. Rule as the data show it, unless noted: active = inhibition above about 30%; inactive = the rest.

Legend:
[1] = Her2 expression decrease, cell viability multiplex – SKBR3 breast tumor cells, AlphaScreen, ATP viability, primary screen (AID 461;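 active = Her2 level under about 52% in both replicate screens, with viability over 70% of control, limit read from the data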;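 as to Her2 level: lower value means less Her2 protein in the cells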;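 as to viability: percent of carrier control wells set as 100% viability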); details: SKBR3 Her2 protein level, 18-24 h, measured here: SKBR3 viability, ATP luminescence, at 10 µM
[2] = molecular target: Receptor tyrosine-protein kinase erbB-2 (Homo sapiens) (UniProt P04626); assay: as above; details: 18-24 h, at 10 µM, stronger effect = lower value
[3] = reduced viability of SK-BR-3 breast cancer cells – cell-based, 24 h, human, pilot screen (AID 572;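 active = viability at or below 10% of carrier control in both of two separate runs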;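 also: compound exposure lasted between 18 and 24 h rather than exactly 24 h; 100% = carrier-treated control wells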); details: SK-BR-3 viability, CellTiter-Glo luminescence, at 10 µM, stronger effect = lower value
[4] = HUVEC growth inhibition – cell-based, human, primary screen (AID 575;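 active = viability at or below 30% in both replicate assays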;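 also: 100% = median of untreated cell wells with 0.1% DMSO on each plate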); details: HUVEC proliferation, CellTiter-Glo luminescence, 72 h; at 10 µM; stronger effect = lower value
[5] = H69AR cell proliferation blockers – human, duplicate replicates, primary screen (AID 580;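 active = viability at or under a set limit in both replicates, limit being median viability minus 3 SD, cut at about 48% in these data, passing the limit was not always enough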;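 also: 100% = mean luminescence of untreated wells and 0% = no signal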); details: H69AR lung tumor cells viability, ATP luminescence, 72 h; at 10 µM; stronger effect = lower value
[6] = MRP1 drug-resistance reversers in H69AR cells – cell-based, doxorubicin co-treatment, pilot screen (AID 601;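 active = viability loss from added drug above about 55%, and viability with drug at most 40%, in both replicates, limit read from the data, passing the limit was not always enough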); details: CellTiter-Glo, 72 h, at 10 µM; for differential viability (reversal): stronger effect = higher value
[7] = yeast transport mutant growth inhibition pilot in 384-well plates, post-Golgi transport modulator project (AID 636; in the data active = inhibition above about 31%); details: absorbance 615 nm, about 18 h, stronger effect = higher value
[8] = growth suppression of yeast trafficking mutant, preliminary HTS, modulators of trafficking downstream of Golgi apparatus project, 1536-format plate, OD 615 nm (AID 637); details: yeast transport mutant growth, absorbance 615 nm, 18 h; stronger effect = higher value
[9] = S. cerevisiae growth inhibition in permissive medium (OD615), pilot counter-assay for S. cerevisiae lifespan shortening project, permissive growth control (AID 705;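 active = growth inhibition above 25% in both replicates, a cutoff set 3 SD above the mean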); details: OD615, 24 h, at 10 µM, stronger effect = higher value
[10] = S. cerevisiae growth inhibition in restrictive medium, OD615, pilot screen, restrictive growth control, yeast lifespan reduction project (AID 706;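 active = growth inhibition above a set limit, 3 SD over mean compound inhibition, in both replicates, cut at about 43% in these data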;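 also: modified DeaD lifespan yeast strain shifted to restrictive glucose medium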); details: OD615, 48 h, at 10 µM, stronger effect = higher value
[11] = doxorubicin toxicity protection in MRP-1 cells – H69AR cells, CellTiter-Glo, duplicate, MRP-1 activator project, pilot screen (AID 807;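 active = viability increase at or above a cutoff of the median across tested compounds plus 3 SD, cut at about 8.5% in these data, passing the limit was not always enough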;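 also: compound pretreatment 18-22 h then 72 h combined with doxorubicin; 0% = doxorubicin alone and 100% = vehicle without doxorubicin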); details: H69AR viability with doxorubicin, CellTiter-Glo luminescence; at 10 µM; stronger effect = higher value
[12] = viability of HCT116 without oncogenic beta-catenin – human colon tumor cells, pilot screen (AID 823;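 active = cell viability at or below a set limit in both duplicate runs, the limit being the all-compound median minus 4 SD, cut at about 23% in these data, passing the limit was not always enough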;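 also: 0% = wells killed by 20 µM Hyamine and 100% = untreated DMSO cell wells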); details: HCT116 beta-catenin knockout viability, CellTiter-Glo, 60 h; at 10 µM; stronger effect = lower value
[13] = viability of PTEN-null HCT116 cells – cell-based, HCT116 clonal line, CellTiter-Glo, pilot screen (AID 824;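 active = viability at or below 27.92% in each of two runs, the all-compound median minus 4 SD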;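 also: 0% = 20 µM Hyamine control and 100% = vehicle cell control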); details: HCT116 PTEN-deleted viability, 60 h, at 10 µM, stronger effect = lower value
[14] = RAM pathway blockade in budding yeast – dse1pr::URA3 reporter, 5-FOA selection, pilot screen (AID 869;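 active = inhibition over a set limit, the all-compound mean plus 3 SD, in both replicate runs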;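 also: 0% = DMSO wells with no growth and 100% = 10 µM 1-NA-PP1 with full growth; RAM network block rescues cells from 5-FOA so hits raise OD615 growth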); details: S. cerevisiae dse1pr::URA3 5-FOA growth, OD615, 2 d; at 10 µM; stronger effect = higher value; strain carries analog-sensitive mutant Cbk1 kinase
[15] = RAM signaling pathway blockade in yeast – S. cerevisiae, Pdr1DBD-CYC8 efflux-inhibited sensitized strain, primary screen (AID 1298;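 active = RAM network inhibition above 8.4% in each of two replicates, 3 SD over the compound average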;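 also: 0% = DMSO untreated cells without growth and 100% = 10 µM 1-NA-PP1 full growth; higher means more yeast growth rescued from 5-FOA killing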); details: S. cerevisiae cbk1-as DSE1-URA3 strain, 5-FOA growth OD615, 2 d; at 50 µM; stronger effect = higher value
[16] = H69AR cells + 2 uM doxorubicin, measured here: viability with 2 uM doxorubicin, stronger effect = lower value
[17] = H69AR cells, compound alone cytotoxicity

Receptor tyrosine-protein kinase erbB-2 (Homo sapiens), sequence (P04626 whole entry, looked up): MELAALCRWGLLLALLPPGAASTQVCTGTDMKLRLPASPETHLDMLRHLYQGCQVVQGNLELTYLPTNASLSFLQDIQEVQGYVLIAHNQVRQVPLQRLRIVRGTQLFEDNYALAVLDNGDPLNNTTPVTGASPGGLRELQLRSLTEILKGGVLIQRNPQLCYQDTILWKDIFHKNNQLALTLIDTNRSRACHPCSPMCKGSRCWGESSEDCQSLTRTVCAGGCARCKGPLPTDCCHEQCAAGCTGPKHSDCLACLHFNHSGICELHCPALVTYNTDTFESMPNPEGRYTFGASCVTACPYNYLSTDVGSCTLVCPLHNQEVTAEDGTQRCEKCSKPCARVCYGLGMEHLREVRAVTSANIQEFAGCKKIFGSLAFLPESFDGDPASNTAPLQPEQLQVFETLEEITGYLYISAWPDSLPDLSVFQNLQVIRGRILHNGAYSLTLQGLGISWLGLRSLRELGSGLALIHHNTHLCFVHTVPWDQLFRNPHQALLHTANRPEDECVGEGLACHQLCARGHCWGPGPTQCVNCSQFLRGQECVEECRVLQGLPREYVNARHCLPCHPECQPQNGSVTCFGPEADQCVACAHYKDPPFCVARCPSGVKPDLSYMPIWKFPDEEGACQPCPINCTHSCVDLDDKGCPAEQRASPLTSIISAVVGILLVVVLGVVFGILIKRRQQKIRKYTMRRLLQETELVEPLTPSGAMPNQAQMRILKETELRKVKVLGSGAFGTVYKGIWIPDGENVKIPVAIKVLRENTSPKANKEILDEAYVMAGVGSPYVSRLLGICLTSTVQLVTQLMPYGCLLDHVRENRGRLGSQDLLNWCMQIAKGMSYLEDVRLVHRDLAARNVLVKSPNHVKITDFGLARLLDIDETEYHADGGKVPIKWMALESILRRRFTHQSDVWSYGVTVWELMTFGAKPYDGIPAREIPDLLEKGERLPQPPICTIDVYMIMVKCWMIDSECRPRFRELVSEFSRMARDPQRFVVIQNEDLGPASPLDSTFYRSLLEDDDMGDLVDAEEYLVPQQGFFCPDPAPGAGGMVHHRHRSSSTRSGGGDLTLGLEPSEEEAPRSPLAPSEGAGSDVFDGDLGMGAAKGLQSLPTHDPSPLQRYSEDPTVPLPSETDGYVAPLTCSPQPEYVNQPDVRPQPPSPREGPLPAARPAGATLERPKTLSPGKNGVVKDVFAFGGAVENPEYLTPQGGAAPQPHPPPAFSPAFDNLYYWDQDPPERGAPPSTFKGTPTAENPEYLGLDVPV

CCCCN(C)C(=O)c1ccc(CS(=O)(=O)c2ccccc2C)o1
81.3%: viability [6, 17]
87.2%: viability [6, 16]
93%: viability [1]
inactive: Her2 level [2] 86.5% | viability [3] 93% | viability [4] 120% | viability [5] 81.3% | differential viability (reversal) ([6]; H69AR cells + 2 uM doxorubicin) -5.93% | inhibition [7] 1.28% | inhibition [8] -2.17% | growth inhibition [9] 6.16% | growth inhibition [10] 14.7% | viability increase [11] -1.67% | viability [12] 93.8% | viability [13] 91.7% | inhibition [14] -0.45% | RAM network inhibition [15] 3.61%

COC(=O)Cn1c(=NC(=O)CSCC(=O)Nc2cc(C)on2)sc2ccccc21
88.5%: viability [6, 17]
89%: viability [1]
inactive: Her2 level [2] 90% | viability [3] 89% | viability [4] 90.4% | viability [5] 88.5% | differential viability (reversal) ([6]; H69AR cells + 2 uM doxorubicin) 3% | inhibition [7] -5.07% | inhibition [8] -3.5% | growth inhibition [9] -6.84% | growth inhibition [10] -19.8% | viability increase [11] -0.92% | viability [12] 99.3% | viability [13] 96.9% | RAM network inhibition [15] 7.51%
85.5%: viability [6, 16]

COc1ccc(N2CCN(c3oc(COc4ccccc4Cl)nc3C#N)CC2)cc1
109%: viability [1]
83.6%: viability [6, 16]
inactive: Her2 level [2] 105% | viability [3] 109% | viability [4] 104% | viability [5] 92.3% | differential viability (reversal) ([6]; H69AR cells + 2 uM doxorubicin) 8.78% | inhibition [7] -6.23% | inhibition [8] -4.75% | growth inhibition [9] -2.64% | growth inhibition [10] -5.2% | viability increase [11] 2.27% | viability [12] 65.7% | viability [13] 64.9% | RAM network inhibition [15] 4.12%
92.3%: viability [6, 17]

CCCCOC(=O)Nc1nc2ccc(OC)cc2s1
inactive: Her2 level [2] 92% | viability [3] 94% | viability [4] 92.3% | viability [5] 99.7% | differential viability (reversal) ([6]; H69AR cells + 2 uM doxorubicin) 16.4% | inhibition [7] -6.08% | inhibition [8] -6.17% | growth inhibition [9] -8.06% | growth inhibition [10] -16.4% | viability increase [11] 2.27% | viability [12] 96.3% | viability [13] 93.7% | RAM network inhibition [15] 7.75%
83.3%: viability [6, 16]
99.7%: viability [6, 17]
94%: viability [1]

CC(=O)Nc1ccc(S(=O)(=O)Nc2nc3c(s2)CCCC3)cc1
88%: viability [6, 16]
99.5%: viability [6, 17]
inactive: Her2 level [2] 103% | viability [3] 106% | viability [4] 106% | viability [5] 99.5% | differential viability (reversal) ([6]; H69AR cells + 2 uM doxorubicin) 11.5% | inhibition [7] -8.93% | inhibition [8] -9.52% | growth inhibition [9] 4.96% | growth inhibition [10] 12.8% | viability increase [11] -1.41% | viability [12] 95.1% | viability [13] 90.7% | inhibition [14] 1.9% | RAM network inhibition [15] 2.5%
106%: viability [1]

COC(=O)CN1C(=O)C(O)(CC(=O)c2ccc(Cl)cc2)c2ccccc21 (stereo not given)
inactive: Her2 level [2] 88.5% | viability [3] 87.5% | viability [4] 94.4% | viability [5] 70.5% | differential viability (reversal) ([6]; H69AR cells + 2 uM doxorubicin) -21.3% | inhibition [7] -6.8% | inhibition [8] 5% | growth inhibition [9] -0.49% | growth inhibition [10] -8.47% | viability increase [11] -3.44% | viability [12] 87.3% | viability [13] 91.5% | inhibition [14] 1.81% | RAM network inhibition [15] 0.35%
87.5%: viability [1]
70.5%: viability [6, 17]
91.8%: viability [6, 16]

COc1cccc(/C=N/n2cnnc2)c1OCc1ccccc1
90.8%: viability [6, 16]
97.8%: viability [6, 17]
98%: viability [1]
inactive: Her2 level [2] 104% | viability [3] 98% | viability [4] 93.2% | viability [5] 97.8% | differential viability (reversal) ([6]; H69AR cells + 2 uM doxorubicin) 7.02% | inhibition [7] 0% | inhibition [8] -0.16% | growth inhibition [9] -14.7% | growth inhibition [10] -17% | viability increase [11] -0.6% | viability [12] 107% | viability [13] 98.9% | inhibition [14] 0.69% | RAM network inhibition [15] -1.19%

CCOc1ccc(CCN2C(=O)C3C4C=CC(C4)C3C2=O)cc1OCC (stereo not given)
87.9%: viability [6, 17]
96%: viability [1]
inactive: Her2 level [2] 93.5% | viability [3] 96% | viability [4] 97.7% | viability [5] 87.9% | differential viability (reversal) ([6]; H69AR cells + 2 uM doxorubicin) 4.56% | inhibition [7] -6.27% | inhibition [8] -1.67% | growth inhibition [9] 0.49% | growth inhibition [10] 3.99% | viability increase [11] -0.38% | viability [12] 102% | viability [13] 101% | inhibition [14] 1.38% | RAM network inhibition [15] 1.5%
83.4%: viability [6, 16]

Cc1nc2ccccc2c2oc(C(=O)NCCN3CCCCC3C)cc12 (stereo not given)
inactive: Her2 level [2] 94% | viability [3] 81% | viability [4] 99.5% | viability [5] 93.1% | differential viability (reversal) ([6]; H69AR cells + 2 uM doxorubicin) -6.12% | inhibition [7] -3.46% | inhibition [8] -3% | growth inhibition [9] -3.45% | growth inhibition [10] 0.34% | viability increase [11] -2.08% | viability [12] 66.4% | viability [13] 70.6% | inhibition [14] 1.77% | RAM network inhibition [15] -0.67%
99.2%: viability [6, 16]
93.1%: viability [6, 17]
81%: viability [1]
